Compounds without any hit were thinned out: in the full panel of roughly 79,000, 15% have a hit. Calls of active or inactive are those of the source. No stated cut-off is given here; in the data, active means growth inhibition above about 70%; inactive means the rest.
Assays:
[1] = NCI Yeast Anticancer Drug Screen. Data for the mec2-1 strain (AID 157); details: S. cerevisiae mec2-1 strain, stronger effect = higher value
Outline: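 Using mec2-1 yeast: add compound, measure growth, express inhibition versus vehicle-treated cultures.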

[2] = NCI Yeast Anticancer Drug Screen. Data for the rad14 strain (AID 159);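 further: 0% = growth of vehicle-treated control cultures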; details: S. cerevisiae rad14 strain growth inhibition, stronger effect = higher value
Outline: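 Yeast cells carrying a defined DNA-repair defect were exposed to compounds, and growth inhibition was calculated relative to vehicle-treated control cultures.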

[3] = NCI Yeast Anticancer Drug Screen. Data for the sgs1 mgt1 strain (AID 161);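 further: 0% = growth of cultures given vehicle only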; details: S. cerevisiae sgs1 mgt1 strain, stronger effect = higher value
Outline: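 This yeast growth screen uses a strain with defined DNA-repair lesions; compound-treated growth is compared with vehicle-treated growth.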

[4] = NCI Yeast Anticancer Drug Screen. Data for the CLN2oe strain (AID 163);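 further: 0% = growth of vehicle-only control cultures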; details: S. cerevisiae CLN2oe strain, stronger effect = higher value
Outline: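 Whole-cell yeast growth assay. A strain engineered for altered cell-cycle control received compound, and inhibition relative to vehicle-treated cultures was recorded.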

[5] = NCI Yeast Anticancer Drug Screen. Data for the cln2 rad14 strain (AID 165);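 further: 0% = growth equal to vehicle treated cultures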; details: S. cerevisiae cln2 rad14 strain, stronger effect = higher value
Outline: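 Yeast strain cln2 rad14, bearing defects in cell cycle control and DNA repair, serves as the test system; values reflect growth inhibition compared with vehicle.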

[6] = NCI Yeast Anticancer Drug Screen. Data for the bub3 strain (AID 167); details: S. cerevisiae bub3 mutant strain, stronger effect = higher value
Outline: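 Compounds were applied to a genetically altered yeast strain carrying a cell-cycle control defect. Growth inhibition was scored against vehicle-treated controls.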

[7] = NCI Yeast Anticancer Drug Screen. Data for the wt2 strain (AID 169);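 further: 0% = growth of vehicle-treated yeast cultures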; details: S. cerevisiae wt2 strain growth inhibition, stronger effect = higher value
Outline: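 Treated yeast vs. vehicle-treated yeast: growth inhibition determined.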

[8] = NCI Yeast Anticancer Drug Screen. Data for the mlh1 strain (AID 171);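 further: 0% = growth of vehicle-treated control cultures of the same strain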; details: S. cerevisiae mlh1 strain growth inhibition, stronger effect = higher value
Outline: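 A yeast strain with a defined genetic lesion serves as the test organism. Cultures receive compound or vehicle, and growth is measured.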

[9] = NCI Yeast Anticancer Drug Screen. Data for the sgs1 strain (AID 173);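 further: 0% = growth of vehicle-only control cultures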; details: S. cerevisiae sgs1 mutant, stronger effect = higher value
Outline: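 A genetically defined yeast mutant is incubated with the test compound, and its growth is compared to that of the same strain given vehicle.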

[10] = NCI Yeast Anticancer Drug Screen. Data for the mlh1 rad18 strain (AID 175); details: S. cerevisiae mlh1 rad18 strain growth inhibition, stronger effect = higher value
Outline: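 Steps: expose repair-defective yeast to compound; measure growth; express inhibition against vehicle-treated controls.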

[11] = NCI Yeast Anticancer Drug Screen. Data for the rad18 strain (AID 177); details: S. cerevisiae rad18 mutant growth inhibition, stronger effect = higher value
Outline: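 Measured value is growth inhibition of a yeast strain bearing a DNA repair alteration, referenced to vehicle-treated cells.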

[12] = NCI Yeast Anticancer Drug Screen. Data for the rad52 strain (AID 147);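 further: 0% = growth of vehicle-treated control cultures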; details: S. cerevisiae rad52 mutant growth inhibition, stronger effect = higher value
Outline: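 Here a repair-compromised yeast strain receives each compound; its growth is then quantified and normalised to vehicle-only controls.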

[13] = NCI Yeast Anticancer Drug Screen. Data for the wt1 strain (AID 149);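 further: 0% = growth of vehicle-treated wt1 cultures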; details: S. cerevisiae wt1 strain (SPY 50644) growth inhibition, stronger effect = higher value
Outline: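 Yeast wt1 strain exposed to compounds; growth inhibition measured relative to vehicle-treated controls.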

[14] = NCI Yeast Anticancer Drug Screen. Data for the rad50EPP+ strain (AID 151);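 further: 0% = growth of vehicle-treated control cultures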; details: S. cerevisiae rad50 mutant strain, stronger effect = higher value
Outline: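 Read-out is yeast growth inhibition relative to vehicle; cells used were the rad50EPP+ strain.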

[15] = NCI Yeast Anticancer Drug Screen. Data for the mgt1 strain (AID 153); details: S. cerevisiae mgt1 mutant growth inhibition, stronger effect = higher value
Outline: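 Measured: inhibition of mgt1 yeast growth by compound, normalized to vehicle-treated cultures.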

[16] = NCI Yeast Anticancer Drug Screen. Data for the rad50 strain (AID 155);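 further: 0% = growth of vehicle-only cultures of the same strain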; details: S. cerevisiae rad50 strain growth inhibition, stronger effect = higher value
Outline: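 Yeast carrying a defined DNA repair defect were exposed to test compounds, and growth was compared with vehicle-treated controls to give percent inhibition.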

[17] = at 5.0 µM (retest, dose inferred, filed as 0.5)
[18] = at 50.0 µM (retest, dose inferred, filed as 5.0)

Measured: growth inhibition

[N-]=[N+]=NC1=C(c2ccccn2)C(=O)c2cccc3cccc1c23
inactive: [1]; [17] -5% | [1]; at 11.0 µM 14% | [1]; at 33.0 µM 37% | [1]; [18] 40% | [1]; at 50.0 µM 63.8% | [1]; at 100.0 µM 61% | [2]; at 1.2 µM 2% | [2]; at 3.7 µM 5% | [2]; at 11.0 µM 11% | [2]; at 33.0 µM 26% | [2]; at 100.0 µM 63% | [3]; [17] -7% | [3]; [18] 28% | [4]; at 1.2 µM -3% | [4]; at 3.7 µM 1% | [4]; at 11.0 µM 5% | [4]; at 33.0 µM 35% | [5]; [17] 38% | [5]; [18] 31% | [5]; at 50.0 µM 67% | [6]; at 1.2 µM -1% | [6]; at 3.7 µM 4% | [6]; [17] -11% | [6]; at 11.0 µM 18% | [6]; at 33.0 µM 24% | [6]; [18] 59% | [6]; at 50.0 µM 69.6% | [6]; at 100.0 µM 61% | [7]; at 1.2 µM -1% | [7]; at 3.7 µM -1% | [7]; at 11.0 µM 5% | [7]; at 33.0 µM 26% | [7]; at 100.0 µM 63% | [8]; at 1.2 µM 4% | [8]; at 3.7 µM -2% | [8]; at 11.0 µM 7% | [8]; at 33.0 µM 19% | [8]; at 100.0 µM 42% | [9]; at 1.2 µM -2% | [9]; at 3.7 µM 1% | [9]; at 11.0 µM 6% | [9]; at 33.0 µM 37% | [9]; at 100.0 µM 67% | [10]; [17] 4% | [10]; [18] 52% | [10]; at 50.0 µM 59% | [11]; at 1.2 µM 0% | [11]; at 3.7 µM 6% | [11]; at 11.0 µM 12% | [11]; at 33.0 µM 58%
active: [3]; at 50.0 µM 71.4% | [4]; at 100.0 µM 74% | [11]; at 100.0 µM 85%

CCCCCCCCCC/C=C\C(=O)O
inactive: [12]; at 1.2 µM -3% | [12]; at 3.7 µM -1% | [12]; at 11.0 µM -9% | [12]; at 33.0 µM -13% | [13]; at 1.2 µM -12% | [13]; at 3.7 µM -18% | [13]; at 11.0 µM -35% | [13]; at 33.0 µM -23% | [14]; at 1.2 µM 0% | [14]; at 3.7 µM -1% | [14]; at 11.0 µM 0% | [14]; at 33.0 µM 62% | [15]; at 1.2 µM -36% | [15]; at 3.7 µM -10% | [15]; at 11.0 µM -22% | [15]; at 33.0 µM -9% | [16]; at 1.2 µM 15% | [16]; at 3.7 µM 10% | [16]; [17] 39% | [16]; at 11.0 µM -5% | [16]; at 33.0 µM 8% | [16]; [18] 68% | [1]; at 1.2 µM 4% | [1]; at 3.7 µM 5% | [1]; [17] 36% | [1]; at 11.0 µM -11% | [1]; at 33.0 µM 49% | [2]; at 1.2 µM -3% | [2]; at 3.7 µM -5% | [2]; at 11.0 µM -1% | [2]; at 33.0 µM 38% | [3]; [17] -18% | [3]; [18] 58% | [4]; at 1.2 µM 15% | [4]; at 3.7 µM 25% | [4]; at 11.0 µM 7% | [4]; at 33.0 µM -20% | [5]; [17] 67% | [5]; at 50.0 µM 46.5% | [6]; at 1.2 µM -6% | [6]; at 3.7 µM -15% | [6]; [17] -7% | [6]; at 11.0 µM -29% | [6]; at 33.0 µM -10% | [7]; at 1.2 µM -14% | [7]; at 3.7 µM -15% | [7]; at 11.0 µM -18% | [7]; at 33.0 µM -7% | [8]; at 1.2 µM -10% | [8]; at 3.7 µM -4% | [8]; at 11.0 µM -20% | [8]; at 33.0 µM 10% | [9]; at 1.2 µM -7% | [9]; at 3.7 µM -5% | [9]; at 11.0 µM -9% | [9]; at 33.0 µM 19% | [10]; [17] 37% | [10]; [18] 69% | [11]; at 1.2 µM 0% | [11]; at 3.7 µM 1% | [11]; at 11.0 µM -5% | [11]; at 33.0 µM 19%
active: [12]; at 100.0 µM 97% | [13]; at 100.0 µM 97% | [14]; at 100.0 µM 75% | [15]; at 100.0 µM 98% | [16]; at 50.0 µM 78% | [16]; at 100.0 µM 97% | [1]; [18] 74% | [1]; at 50.0 µM 79.8% | [1]; at 100.0 µM 95% | [2]; at 100.0 µM 98% | [3]; at 50.0 µM 88.5% | [4]; at 100.0 µM 97% | [5]; [18] 73% | [6]; [18] 73% | [6]; at 50.0 µM 85.8% | [6]; at 100.0 µM 97% | [7]; at 100.0 µM 97% | [8]; at 100.0 µM 97% | [9]; at 100.0 µM 98% | [10]; at 50.0 µM 73.8% | [11]; at 100.0 µM 97%

O=C(O)c1cccc(-c2c3ccc(=O)cc-3oc3cc(O)ccc23)c1
inactive: [12]; at 1.2 µM -4% | [12]; at 3.7 µM 26% | [12]; at 11.0 µM 23% | [12]; at 33.0 µM 62% | [13]; at 1.2 µM -10% | [13]; at 3.7 µM -5% | [13]; at 11.0 µM 18% | [14]; at 1.2 µM -10% | [14]; at 3.7 µM 3% | [14]; at 11.0 µM 1% | [14]; at 33.0 µM -2% | [14]; at 100.0 µM 25% | [15]; at 1.2 µM 21% | [15]; at 3.7 µM 12% | [15]; at 11.0 µM 43% | [16]; at 1.2 µM 9% | [16]; at 3.7 µM 13% | [16]; at 11.0 µM 22% | [16]; at 33.0 µM 65% | [16]; at 50.0 µM 63.6% | [1]; at 1.2 µM 14% | [1]; at 3.7 µM 14% | [1]; at 11.0 µM 36% | [1]; at 50.0 µM 23.1% | [2]; at 1.2 µM -29% | [2]; at 3.7 µM -20% | [2]; at 11.0 µM 2% | [3]; [17] 0% | [3]; [18] 39% | [3]; at 50.0 µM 54.2% | [4]; at 1.2 µM 11% | [4]; at 3.7 µM -13% | [4]; at 11.0 µM -4% | [4]; at 33.0 µM 61% | [5]; [17] 33% | [5]; [18] 69% | [5]; at 50.0 µM 51% | [6]; at 1.2 µM 10% | [6]; at 3.7 µM 29% | [6]; [17] 53% | [6]; at 11.0 µM 49% | [6]; [18] 69% | [6]; at 50.0 µM 62.9% | [7]; at 1.2 µM -33% | [7]; at 3.7 µM -31% | [7]; at 11.0 µM -1% | [8]; at 1.2 µM -23% | [8]; at 3.7 µM -6% | [8]; at 11.0 µM 39% | [9]; at 1.2 µM 16% | [9]; at 3.7 µM 35% | [9]; at 11.0 µM 44% | [10]; at 50.0 µM 47.8% | [11]; at 1.2 µM -3% | [11]; at 3.7 µM 6% | [11]; at 11.0 µM 41%
active: [12]; at 100.0 µM 85% | [13]; at 33.0 µM 77% | [13]; at 100.0 µM 96% | [15]; at 33.0 µM 80% | [15]; at 100.0 µM 97% | [16]; [17] 90% | [16]; [18] 99% | [16]; at 100.0 µM 90% | [1]; [17] 94% | [1]; at 33.0 µM 84% | [1]; [18] 99% | [1]; at 100.0 µM 96% | [2]; at 33.0 µM 71% | [2]; at 100.0 µM 95% | [4]; at 100.0 µM 96% | [6]; at 33.0 µM 79% | [6]; at 100.0 µM 92% | [7]; at 33.0 µM 76% | [7]; at 100.0 µM 95% | [8]; at 33.0 µM 78% | [8]; at 100.0 µM 93% | [9]; at 33.0 µM 83% | [9]; at 100.0 µM 92% | [10]; [17] 94% | [10]; [18] 99% | [11]; at 33.0 µM 71% | [11]; at 100.0 µM 89%

Source: PubChem BioAssay (NCI)
